This note sets out measurements from PubChem BioAssay AID743262 (National Center for Advancing Translational Sciences (NCATS), 2014).

Values joined by “and” are separate entries in the source; they are usually repeats but may differ in a detail not shown here. Equal entries are not always repeated. Out of some 1,300 compounds screened, about 25 (2%) were called active. Roughly 9% stayed inconclusive and do not appear here. Calls come from the whole dose curve; as a rule, active = well fitted activation curve with a large enough effect; inconclusive = small, poorly fitted or top-dose-only effect; inactive = flat fitted curve, though single readings scatter. The list comes from a sample in which actives are over-represented; it also holds similar structures and randomly drawn compounds.
Potency is the fitted concentration of half-maximal effect.

Sequence of Glucagon-like peptide 1 receptor (Homo sapiens) (P43220 whole entry, looked up): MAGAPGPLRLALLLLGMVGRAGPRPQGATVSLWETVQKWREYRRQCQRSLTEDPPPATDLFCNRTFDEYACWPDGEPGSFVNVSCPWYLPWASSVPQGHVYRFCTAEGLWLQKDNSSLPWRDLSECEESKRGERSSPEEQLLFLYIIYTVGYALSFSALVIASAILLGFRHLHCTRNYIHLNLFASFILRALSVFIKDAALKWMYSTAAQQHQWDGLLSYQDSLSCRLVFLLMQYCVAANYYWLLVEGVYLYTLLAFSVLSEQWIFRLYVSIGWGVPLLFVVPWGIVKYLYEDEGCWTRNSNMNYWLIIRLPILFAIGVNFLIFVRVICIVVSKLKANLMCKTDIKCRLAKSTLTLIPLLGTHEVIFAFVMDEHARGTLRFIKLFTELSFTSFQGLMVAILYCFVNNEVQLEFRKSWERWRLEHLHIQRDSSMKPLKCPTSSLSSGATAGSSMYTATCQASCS

The experiment addresses Glucagon-like peptide 1 receptor (Homo sapiens) (UniProt P43220). Briefly: qHTS of GLP-1 Receptor Agonists: Hit Validation. For activation: % of control where 0% means no effect. To be noted: HEK293 GLP-1R, cAMP-response luciferase, 4-6 h; series mostly up to 46.1 µM; activation: at the top concentration. Summed up: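 Luminescence from a cAMP-responsive luciferase reporter was read 12 min after detection reagent at RT. Before that, HEK293 cells stably expressing GLP-1R plus reporter, seeded 12 h earlier, were exposed to compound for 4-6 hr at 37 deg C.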
With `COc1ccc(NC(C)=O)cc1S(=O)(=O)Nc1ccc2c(c1)OCCO2`, the “activation” value was -0.925% (inactive).
Still for that read-out and setting: for `C=CCn1c2ccccc2c(=O)c2cc(C#CC3(O)CCCCC3)ccc21` the value was 19.5% (inactive).
The same measure, in the same setting: for `Cc1ccc(NC(=O)COc2ccc(CCO)cc2-n2nc3ccccc3n2)cc1C` the value was 27.2% (inactive).
Consider `Cc1ccc(C)c(S(=O)(=O)Nc2cc3c4c(c2)CCC(=O)N4CCC3)c1`, for which the “activation” value is 4.82% (inactive).
Take `CCOc1ccc(C(C)=O)cc1COC(=O)CCc1cc(OC)c(OC)c(OC)c1`: the “activation” value was 1.66% (inactive).
Regarding `C=C[C@@]1(C)CC(=O)[C@]2(O)[C@@]3(C)[C@@H](O)CCC(C)(C)[C@@H]3[C@H](OC(C)=O)[C@H](O)[C@@]2(C)O1`, the Potency is 9.2 µM (active).
The same measure, in the same setting: for `C=C[C@@]1(C)CC(=O)[C@]2(O)[C@@]3(C)[C@@H](O)CCC(C)(C)[C@@H]3[C@H](O)[C@H](OC(C)=O)[C@@]2(C)O1` the value was 2 µM (active) and 1.84 µM (active).
As for `CCOC(=O)c1cnc2c(c(C)nn2CC)c1NC1CC1`, the “activation” value was 13.8% (inactive).
As for `CCN=C1S/C(=C\c2cn(CC)c3ccccc23)C(=O)N1CC`, the “activation” value is 26.8% (inactive).
Same read-out and setting: as for `COC(=O)CCSCC(=O)N1N=C(c2ccc(OC)cc2)CC1c1cccc(OC)c1OC` (centres undefined), the figure is 3.02% (inactive).
Consider `Cc1nc(N2CCOCC2)c2cc(-c3ccccc3)sc2n1`, for which the Potency was 8.2 µM (active).
For `CC(=O)c1cccc(N2C(=O)C3C4CCC(C4=C(C)C)C3C2=O)c1` (centres undefined), the “activation” value is -0.946% (inactive).
For `CCOC(=O)c1c(NC(=O)Cc2ccccc2)sc2c1CCN(CC)C2`, the “activation” value was 1.77% (inactive).
Consider `COc1cc(-c2cnc3c(NC=O)cc(-c4ccccc4Cl)cn23)cc(OC)c1OC`, for which the Potency is 5.8 µM (active).
On to `COc1cc2c(cc1OC)CN(C(=O)c1ccc(N3CCCC3)c([N+](=O)[O-])c1)CC2`, for which the “activation” value is 4.86% (inactive).
The same measure, in the same setting: as for `COc1ccc(C2=Nn3c(nnc3-c3ccccn3)SC2)cc1OC`, the figure is 29.2% (inactive); as for `CCCCCCSC1=C(C#N)C(c2ccc(O)cc2)CC(=O)N1` (centres undefined), -0.367% (inactive); as for `COc1cccc(Cn2c(N)c(C#N)c3nc4ccccc4nc32)c1OC`, 7.89% (inactive).
On the same count and under the same terms, as for `CCc1cc(=O)oc2c3c(cc(OCC(=O)Nc4cccnc4)c12)OC(C)(C)CC3`, the figure is 9.92% (inactive).
Regarding `COc1ccc(NC(=O)c2cccnc2)cc1OCC(C)C`, the “activation” value was 0.0143% (inactive).
Same read-out and setting: as for `CCOC(=O)c1cc(NC(=O)c2cccnc2)cc(C(=O)OCC)c1`, the figure is 0.228% (inactive); as for `COC(=O)[C@@H]1CCCN1C(=O)c1cc(COc2cccc3cccnc23)on1`, -0.35% (inactive).
Same read-out and setting: for `COc1ccc(-c2nc(C#N)c(NC(C)c3ccccc3)o2)cc1OC` (centres undefined) the value was 24.4% (inactive); for `CCc1nc(SCCO)c2oc3ccccc3c2n1`, 3.96% (inactive); for `CC(CCc1ccco1)NC(=O)c1cccc2c1C(=O)N(C1CCCCC1)C2` (centres undefined), 6.34% (inactive).
Still for that read-out and setting: as for `c1cc2c(cc1C1=Nn3c(nnc3C3CCCCC3)SC1)OCO2`, the figure is 18.3% (inactive).
With `COc1cc2c(cc1OC)C(C)N(C(=O)C1COc3ccccc3O1)CC2` (centres undefined), the “activation” value is 1.66% (inactive).
As to `COc1ccccc1N1CCN(C(=O)/C=C/c2ccco2)CC1`, the “activation” value was 2.92% (inactive).
On the same count and under the same terms, for `COc1cccc(OC)c1C(=O)Nc1ccc(C(=O)c2ccncc2)cc1` the value was -0.423% (inactive); for `CCCn1c2ccc(F)cc2c2nnc(SCCN3CCOCC3)nc21`, 10.9% (inactive); for `O=C1CN(c2nc(-c3cccnc3)nc3sc4c(c23)CCCC4)CCN1`, 26.3% (inactive).
For `COc1ccc(/C=N/n2c(-c3ccc(C)cc3)n[nH]c2=S)cc1OC`, the “activation” value was 22.8% (inactive).
The same measure, in the same setting: for `NS(=O)(=O)c1cccc(NC(=O)Nc2ccccc2)c1` the value was -0.735% (inactive); for `CCOc1ccc(CCNC(=O)c2ccc3ccccc3n2)cc1OCC`, 2.41% (inactive); for `c1ccc(Cn2nnc3c(N4CCC5(CC4)OCCO5)ncnc32)cc1`, -0.288% (inactive).
On the same count and under the same terms, as for `C=CCN1N=C(c2ccc(Cl)s2)CSC1=O`, the figure is 4.36% (inactive); as for `CCN(CC)S(=O)(=O)c1cc(NC(=O)c2ccccc2OCc2c(C)noc2C)ccc1C`, 1.93% (inactive).
On the same count and under the same terms, for `COc1ccc(CSc2nnnn2-c2ccccc2)cc1` the value was 0.383% (inactive).
Take `O=C(Cn1nc(-c2ccc(N3CCOCC3)c([N+](=O)[O-])c2)c2ccccc2c1=O)N1CCCCC1`: the “activation” value is 20.3% (inactive).
Same read-out and setting: as for `CCc1cc2c(-c3ccccc3)cc(=O)oc2c(CN2CCOCC2)c1O`, the figure is 4.04% (inactive).
Same read-out and setting: as for `COc1ccc(CCN(C)C/C=C/c2ccccc2[N+](=O)[O-])cc1OC`, the figure is 4.02% (inactive).
As for `CC(=O)c1oc2ccccc2c1NC(=O)CN1CCCCC1`, the “activation” value was 2.43% (inactive).
Still for that read-out and setting: as for `CSc1ncccc1C(=O)OCc1c(F)cccc1Cl`, the figure is 5.02% (inactive).
Same read-out and setting: as for `CCOC(=O)c1cn(-c2ccccc2)nc1-c1ccncc1`, the figure is 2.6% (inactive); as for `Cc1cc(C)nc(N2CCCC(C(=O)Nc3ccc4nc(C)c(C)nc4c3)C2)n1` (centres undefined), 2.27% (inactive).
The same measure, in the same setting: as for `CCN1CCN(C2=C(Cl)C(=O)N(Cc3ccccc3)C2=O)CC1`, the figure is 4.15% (inactive).
As for `CCOC(=O)C1(C)CCCN(C(=O)c2cc(C)oc2C)C1` (centres undefined), the “activation” value is -0.718% (inactive).
On the same count and under the same terms, as for `O=C(NCc1ccco1)c1cccc2c(-c3ccc(F)c(F)c3)coc12`, the figure is 15.6% (inactive); as for `COc1ccc(CCN(C)C(=O)CCc2nnc(-c3ccccc3)o2)cc1OC`, -0.272% (inactive).
Still for that read-out and setting: as for `Cc1cc(C)n(-c2nnc3n2N=C(c2c[nH]c4ccccc24)CS3)n1`, the figure is 6.87% (inactive); as for `COC(=O)c1ccc2c(=O)[nH]c(COC(=O)c3[nH]c(C)c(C(C)=O)c3C)nc2c1`, -0.418% (inactive).
As to `COC(=O)c1sc(NC(=O)CSc2nc3cccnc3n2C2CCCCC2)nc1C`, the “activation” value is 2.81% (inactive).
Turning to `CCOc1ccc(Br)cc1S(=O)(=O)Nc1ccc(C(=O)OCC(=O)N(C)c2ccccc2)cc1`, the “activation” value is 0.375% (inactive).
Still for that read-out and setting: as for `CN(C)c1ncnc2sc(-c3ccccc3)cc12`, the figure is 18.2% (inactive).
